Several values for one entry are separate records, joined by “and”; a condition that tells them apart may be missing. Equal entries are not always repeated. Inconclusive results are not listed. Activity calls are given as the source filed them.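 How the source made its calls, unless noted: active means compounds whose cell count with miR-34 switched on is under 0.7 times the count with it off; inactive means the rest.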
Assays:
[1] = target: ATP-dependent translocase ABCB1 (Homo sapiens) (UniProt P08183); test: MDR1 (ABCB1) efflux transporter inhibition, cell-based (AID 377; in the data active means fluorescence slope change above about 50%); conditions: MDR1-expressing cells, fluorescent substrate accumulation slope; stronger effect = higher value; concentration not given here
Chain of ATP-dependent translocase ABCB1 (Homo sapiens) (P08183 whole entry, looked up): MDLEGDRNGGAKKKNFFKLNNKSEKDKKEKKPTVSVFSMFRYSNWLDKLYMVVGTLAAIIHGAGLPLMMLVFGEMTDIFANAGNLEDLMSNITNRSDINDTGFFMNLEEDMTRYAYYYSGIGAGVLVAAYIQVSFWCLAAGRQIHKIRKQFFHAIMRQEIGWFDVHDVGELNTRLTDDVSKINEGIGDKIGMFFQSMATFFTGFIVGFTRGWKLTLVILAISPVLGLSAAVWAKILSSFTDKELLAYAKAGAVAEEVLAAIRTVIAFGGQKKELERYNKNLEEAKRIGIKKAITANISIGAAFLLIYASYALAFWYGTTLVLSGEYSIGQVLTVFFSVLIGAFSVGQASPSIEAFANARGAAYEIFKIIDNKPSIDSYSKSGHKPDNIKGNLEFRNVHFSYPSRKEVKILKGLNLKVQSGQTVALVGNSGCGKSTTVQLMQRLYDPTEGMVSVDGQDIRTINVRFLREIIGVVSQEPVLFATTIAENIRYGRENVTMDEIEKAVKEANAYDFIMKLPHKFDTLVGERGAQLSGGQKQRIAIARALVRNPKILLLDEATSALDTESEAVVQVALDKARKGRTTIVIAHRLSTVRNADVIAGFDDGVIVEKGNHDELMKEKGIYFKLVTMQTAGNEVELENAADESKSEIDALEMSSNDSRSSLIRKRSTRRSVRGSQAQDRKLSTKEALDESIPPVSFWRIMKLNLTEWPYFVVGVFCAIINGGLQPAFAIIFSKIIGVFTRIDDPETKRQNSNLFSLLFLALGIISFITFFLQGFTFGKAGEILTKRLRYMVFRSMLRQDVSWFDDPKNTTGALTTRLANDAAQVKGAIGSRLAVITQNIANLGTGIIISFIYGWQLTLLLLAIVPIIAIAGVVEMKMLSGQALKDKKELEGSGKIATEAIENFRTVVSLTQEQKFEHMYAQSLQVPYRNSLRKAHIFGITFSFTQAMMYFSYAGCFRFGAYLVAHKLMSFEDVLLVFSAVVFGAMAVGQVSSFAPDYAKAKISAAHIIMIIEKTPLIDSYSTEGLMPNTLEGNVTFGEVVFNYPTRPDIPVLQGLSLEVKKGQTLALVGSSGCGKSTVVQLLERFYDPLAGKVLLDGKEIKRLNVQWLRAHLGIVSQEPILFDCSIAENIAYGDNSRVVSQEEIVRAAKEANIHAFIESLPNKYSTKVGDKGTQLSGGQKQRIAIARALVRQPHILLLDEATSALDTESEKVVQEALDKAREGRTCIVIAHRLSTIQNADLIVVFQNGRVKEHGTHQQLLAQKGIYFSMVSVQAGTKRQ

[2] = circadian clock period modulators, cell-based, LOPAC library, luminescence reporter (AID 2774; call rule not given here;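 further: values are relative to mean of DMSO wells on each plate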); conditions: circadian reporter cells, at 7 µM, actives lie on both sides
[3] = hESC survival regulators, cell-based (AID 493140; call rule not given here;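 further: cells exposed to compounds for four days before counting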); conditions: human embryonic stem cell survival screen; stronger effect = higher value
[4] = liver-stage malaria parasite growth inhibition, primary screen, cell-based, HepG2, luciferase luminescence, HepG2 viability (AID 624349; in the data active means parasite load remaining mostly below about 12%, no sharp cut-off; inactive means mostly above about 10%;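 further: 100% = mean of DMSO negative control wells on the same plate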); conditions: P. berghei liver stage in HepG2, luciferase luminescence, concentration not given here; parasite load remaining: stronger effect = lower value; viability: measured here: HepG2 viability without parasites
[5] = sensitizers of A549 cells to miR-34 induction, primary screen, imaging, A549 dox-inducible miR-34, nuclei and caspase counts (AID 1347080); conditions: A549 miR-34 inducible, Hoechst nuclei count, 48 h
[6] = survival rescue of mitochondrial mutant cells in low glucose, primary screen, MELAS cybrids, Rieske KO mouse fibroblasts, CellTiter-Glo (AID 1508586;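 active means mean z-score across replicates of 1.96 or higher in either the MELAS or the Rieske mutant cell line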;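 further: z relative to plate mean and SD of compound and empty wells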)
[7] = target: NAD(+) hydrolase SARM1 (Homo sapiens) (UniProt Q6SZW1); test: SARM1 TIR NADase inhibitors, cell lysate, NAD-Glo luminescence (AID 1508614;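 active means compound whose remaining NAD level is above about 45 nM, limit read from the data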); conditions: SAM-TIR HEK293T lysate NADase, at 1 µM, stronger effect = higher value
Chain of NAD(+) hydrolase SARM1 (Homo sapiens) (Q6SZW1 whole entry, looked up, the tested form may be a part): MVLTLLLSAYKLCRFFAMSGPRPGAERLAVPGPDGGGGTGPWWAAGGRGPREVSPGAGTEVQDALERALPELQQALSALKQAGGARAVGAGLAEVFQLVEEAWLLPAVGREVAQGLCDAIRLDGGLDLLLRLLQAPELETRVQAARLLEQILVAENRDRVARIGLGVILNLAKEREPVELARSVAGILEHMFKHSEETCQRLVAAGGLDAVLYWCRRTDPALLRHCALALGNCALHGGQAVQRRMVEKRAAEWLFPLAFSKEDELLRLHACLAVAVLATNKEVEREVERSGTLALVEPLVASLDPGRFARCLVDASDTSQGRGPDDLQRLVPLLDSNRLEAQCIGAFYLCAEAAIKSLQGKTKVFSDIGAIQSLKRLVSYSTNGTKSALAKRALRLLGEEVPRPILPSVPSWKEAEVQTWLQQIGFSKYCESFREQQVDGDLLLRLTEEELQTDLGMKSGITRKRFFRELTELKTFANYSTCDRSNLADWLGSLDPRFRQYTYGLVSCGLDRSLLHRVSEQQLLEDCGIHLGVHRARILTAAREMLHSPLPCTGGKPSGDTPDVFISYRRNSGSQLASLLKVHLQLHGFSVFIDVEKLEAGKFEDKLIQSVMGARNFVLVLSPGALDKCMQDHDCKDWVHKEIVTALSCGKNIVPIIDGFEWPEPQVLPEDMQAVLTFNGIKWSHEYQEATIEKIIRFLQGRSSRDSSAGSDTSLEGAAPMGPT

[8] = target: Mitogen-activated protein kinase 7 (Homo sapiens) (UniProt Q13164); test: ERK5 transactivation activators in reporter cells, primary screen, cell-based, HTS (AID 1508626;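 active means luciferase signal above three times the same-plate solvent-only control wells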;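 further: luciferase driven by Gal4-ERK5 fusion binding five Gal4 sites before minimal TATA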); conditions: HeLa Gal4-ERK5 transactivation, 18 h, at 5 µM, stronger effect = higher value
Chain of Mitogen-activated protein kinase 7 (Homo sapiens) (Q13164 whole entry, looked up, the tested form may be a part): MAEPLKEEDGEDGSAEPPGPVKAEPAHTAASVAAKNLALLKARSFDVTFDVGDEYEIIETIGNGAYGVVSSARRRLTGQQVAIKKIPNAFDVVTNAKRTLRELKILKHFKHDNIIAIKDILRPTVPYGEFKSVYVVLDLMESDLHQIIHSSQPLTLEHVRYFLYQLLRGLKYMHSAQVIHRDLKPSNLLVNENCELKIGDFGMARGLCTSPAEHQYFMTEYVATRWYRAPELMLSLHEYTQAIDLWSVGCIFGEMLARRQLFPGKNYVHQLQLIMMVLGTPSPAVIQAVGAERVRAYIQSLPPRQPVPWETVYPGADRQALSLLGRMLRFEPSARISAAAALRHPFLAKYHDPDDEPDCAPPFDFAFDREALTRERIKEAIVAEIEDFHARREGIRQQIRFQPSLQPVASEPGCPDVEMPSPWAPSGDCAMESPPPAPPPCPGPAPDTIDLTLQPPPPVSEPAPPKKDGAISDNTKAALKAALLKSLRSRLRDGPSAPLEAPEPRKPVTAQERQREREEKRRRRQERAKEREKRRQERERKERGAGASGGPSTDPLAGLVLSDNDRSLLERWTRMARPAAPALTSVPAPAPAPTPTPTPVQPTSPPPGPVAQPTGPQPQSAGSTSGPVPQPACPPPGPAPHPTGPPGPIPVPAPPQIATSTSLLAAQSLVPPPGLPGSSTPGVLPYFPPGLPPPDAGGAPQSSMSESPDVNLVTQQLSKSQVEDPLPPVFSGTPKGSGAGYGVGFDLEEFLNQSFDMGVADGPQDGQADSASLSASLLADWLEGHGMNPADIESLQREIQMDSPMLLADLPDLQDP

[9] = viability rescue of complex I mutant cybrids, primary screen, cell-based, galactose medium, ATP luminescence (AID 1645843;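 active means z-score of at least 1.8 in each of two replicates, scored against plate mean and spread of sample wells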;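 further: positive z means more ATP and so rescue of galactose-driven cybrid death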); conditions: complex I mutant cybrid cells, 72 h, stronger effect = higher value
[10] = system: Hepatitis C virus NS3 helicase; test: HCV NS3 helicase inhibitors, primary screen, biochemical, fluorescence polarization, LOPAC1280 library (AID 687035; in the data active means inhibition above about 37%); conditions: Purified HCV NS3 helicase, Cy5-dT15 ssDNA binding fluorescence polarization; stronger effect = higher value; concentration not given here
[11] = Cy5 fluorescence quenching or enhancement artefacts, artefact control for HCV NS3 helicase inhibitor project, biochemical, LOPAC1280 (AID 687037; call rule not given here); conditions: Cy5-DNA-NS3h complex fluorescence interference counterscreen
[12] = phospholipid biosynthesis inhibitors in animal cells, primary screen, cell-based, LOPAC library, screen 4 (AID 1347384; call rule not given here); conditions: phospholipid biosynthesis inhibition screen, at 10 µM
[13] = stronger effect = lower value, cell number ratio, induced over uninduced
[14] = measured here: relative caspase fold change +Dox/-Dox
[15] = measured here: total cells with miR-34 induction, stronger effect = lower value
[16] = measured here: total cells without miR-34 induction
[17] = MELAS cybrid survival, CellTiter-Glo 48 h, stronger effect = higher value
[18] = Rieske KO mouse fibroblast survival, CellTiter-Glo 72 h

Structure (SMILES) | fluorescence slope change [1] | period change [2] | survival [3] | parasite load remaining [4] | viability [4] | fold change [5, 13] | fold change [5, 14] | cell count [5, 15] | cell count [5, 16] | z-score [6, 17] | z-score [6, 18] | remaining NAD [7] | luciferase signal [8] | z-score [9] | inhibition [10] | fluorescence ratio (interference) [11] | outcome [12]
CO/N=C(\C(=O)N[C@@H]1C(=O)N2C(C(=O)O)=C(COC(C)=O)CS[C@H]12)c1csc(N)n1 (stereo in doubt) | 81.1% (active) | -0.095 h (inactive) | 16.2 (inactive) | 35.6% (inactive) and 93.3% (inactive) | 65.7% and 139% | 1.01 (inactive) and 0.948 (inactive) | 2.06 and 1.21 | 10500 and 9330 | 10300 and 9840 | 0.18 (inactive) | -0.136 | 10 nM (inactive) | 152 AU (inactive) | 0.04 (inactive) | – | – | –
N#C/C(=C\c1ccc(-c2cc(Cl)ccc2Cl)o1)C(=O)Nc1cccc2ncccc12 | – | – | – | – | – | 1.06 (inactive) and 0.955 (inactive) | 0.614 and 1.48 | 1870 and 5590 | 1750 and 5850 | – | – | – | – | 0.46 (inactive) | -12% (inactive) | 0.8 (active) | inactive
NC1CONC1=O (configuration not stated) | – | -0.095 h (inactive) | – | – | – | 1.01 (inactive) and 0.986 (inactive) | 2.01 and 1.56 | 10700 and 9620 | 10600 and 9760 | – | – | – | – | 0.065 (inactive) and 0.91 (inactive) | -2% (inactive) | 1 (inactive) | inactive
O=C(c1ccc(OCCCc2cnc[nH]2)cc1)C1CC1 | – | – | – | – | – | 0.955 (inactive) and 1.01 (inactive) | 1.12 and 0.82 | 9150 and 7760 | 9580 and 7660 | -0.324 (inactive) | -0.0656 | – | – | -1.01 (inactive) | -3% (inactive) | 1 (inactive) | inactive
C[C@@H]1NC(=O)NC1=O | 57.7% (active) | – | 3.92 (inactive) | 81.4% (inactive) and 66.6% (inactive) | 97.9% and 95.3% | 0.891 (inactive) and 0.879 (inactive) | 1.07 and 1.01 | 8770 and 8800 | 9840 and 10000 | 0.462 (inactive) | -0.44 | – | – | – | – | – | –
C[C@H]1[C@H](NC(=O)/C(=N\OC(C)(C)C(=O)O)c2csc(N)n2)C(=O)N1S(=O)(=O)O | – | – | 21.6 (inactive) | 29.2% (inactive) and 123% (inactive) and 17.7% (inactive) | 47.3% and 89% and 68% | 0.907 (inactive) and 0.865 (inactive) | 1.09 and 1.14 | 8940 and 9450 | 9850 and 10900 | 0.296 (inactive) and 0.337 (inactive) | 0.0689 and -0.343 | – | – | 0.06 (inactive) | – | – | –
CNCCC(Oc1ccccc1C)c1ccccc1 (configuration not stated) | – | 0.255 h (inactive) | – | – | – | 1.03 (inactive) and 0.898 (inactive) and 0.925 (inactive) | 1.24 and 2 and 2.24 | 9740 and 9090 and 9100 | 9500 and 10100 and 9850 | -0.0629 (inactive) | -0.0775 | – | – | -0.235 (inactive) and -0.28 (inactive) | -5% (inactive) | 0.9 (inactive) | inactive
CN(CC=CC#CC(C)(C)C)Cc1cccc2ccccc12 | – | – | – | – | – | 0.964 (inactive) and 0.918 (inactive) and 0.968 (inactive) | 2.12 and 1.02 and 0.751 | 9310 and 7680 and 9620 | 9660 and 8370 and 9940 | -0.142 (inactive) and -0.315 (inactive) | -0.993 and 0.763 | – | – | -1.88 (inactive) | – | – | –
O=c1onc2n1-c1cc(Br)ccc1OC2 | – | 0.015 h (inactive) | – | – | – | 1.09 (inactive) and 0.947 (inactive) | 1.04 and 0.916 | 11200 and 5950 | 10300 and 6280 | – | – | – | – | 0.095 (inactive) | -4% (inactive) | 1 (inactive) | inactive
CSC(=N)N | – | -0.11 h (inactive) | – | – | – | 1 (inactive) and 0.925 (inactive) | 1.64 and 1.46 | 10600 and 5770 | 10500 and 6230 | – | – | – | – | 0.095 (inactive) | -4% (inactive) | 1 (inactive) | inactive
CC(C)(C)c1onc(OCP(=O)(O)O)c1CC(N)C(=O)O (configuration not stated) | – | -0.03 h (inactive) | – | – | – | 1.04 (inactive) and 0.947 (inactive) | 1.07 and 1.18 | 10900 and 10600 | 10500 and 11200 | – | – | – | – | 0.82 (inactive) and 0.145 (inactive) | -3% (inactive) | 0.9 (inactive) and 1 (inactive) | inactive
CCN(CC)CCOc1ccc(/C(=C(/Cl)c2ccccc2)c2ccccc2)cc1 | 69.8% (active) | – | 1.25 (inactive) | 5.86% (inactive) and 13.7% (inactive) and 1.37% (inactive) | 83.4% and 76% and 71% | 0.802 (inactive) and 0.892 (inactive) | 1.39 and 1.34 | 7010 and 7690 | 8740 and 8620 | -1.93 (inactive) and -1.91 (inactive) | -0.316 and -1.39 | – | – | -2.19 (inactive) | – | – | –
